Laboratory results as given in PubChem BioAssay AID1159580 (chemical genetic matrix, 2015).
Hit rate of the full screen: of about 5,500 compounds, about 2,000 (36%) were called active. Not shown: some 18% with an inconclusive outcome. Rule as the data show it: active = normalized growth mostly below about 0.91 (no sharp cut-off); inconclusive = no clear call, values can overlap the other calls; inactive = mostly above about 0.92. This is one part of the list.

Test: chemical genetic growth profiling, strain panel (AID 1159580);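 also: tested at 20 µM; growth read once vehicle control cultures reached saturation at 30 °C; 1 = growth at the plate median or of vehicle wells; lower values mean less growth of the strain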
Details: growth OD

Measured: normalized growth

FC(F)(F)c1cc(-c2noc(C3CCc4ccccc4O3)n2)cc(C(F)(F)F)c1 (centres undefined)
inactive: S. cerevisiae deletion strains, locus YAL013W, strain DEP1, hits give low values 0.999 | S. cerevisiae deletion strains, locus YBR229C, strain ROT2, hits give low values 1.02 | S. cerevisiae deletion strains, locus YCL061C, strain MRC1, hits give low values 0.988 | S. cerevisiae deletion strains, locus YDL101C, strain DUN1, hits give low values 0.995 | S. cerevisiae deletion strains, locus YDL134C, strain PPH21, hits give low values 1.03 | S. cerevisiae deletion strains, locus YDR150W, strain NUM1, hits give low values 0.942 | S. cerevisiae deletion strains, locus YEL061C, strain CIN8, hits give low values 1.01 | S. cerevisiae deletion strains, locus YGR078C, strain PAC10, hits give low values 0.988 | S. cerevisiae deletion strains, locus YGR229C, strain SMI1, hits give low values 1 | S. cerevisiae deletion strains, locus YHR030C, strain SLT2, hits give low values 1.05 | S. cerevisiae deletion strains, locus YHR087W, strain rtc3, hits give low values 0.994 | S. cerevisiae deletion strains, locus YJR043C, strain POL32, hits give low values 0.998 | S. cerevisiae deletion strains, locus YJR075W, strain HOC1, hits give low values 0.97 | S. cerevisiae deletion strains, locus YKL190W, strain CNB1, hits give low values 1.02 | S. cerevisiae deletion strains, locus YLR039C, strain RIC1, hits give low values 1.04 | S. cerevisiae deletion strains, locus YLR058C, strain SHM2 (second series), hits give low values 0.995 | S. cerevisiae deletion strains, locus YLR085C, strain ARP6, hits give low values 0.98 | S. cerevisiae deletion strains, locus YLR262C, strain YPT6, hits give low values 1.04 | S. cerevisiae deletion strains, locus YML094W, strain GIM5, hits give low values 0.982 | S. cerevisiae deletion strains, locus YMR219W, strain ESC1, hits give low values 1 | S. cerevisiae deletion strains, locus YMR263W, strain SAP30, hits give low values 0.993 | S. cerevisiae deletion strains, locus YNL153C, strain GIM3, hits give low values 0.998 | S. cerevisiae deletion strains, locus YNL298W, strain CLA4 (second series), hits give low values 1.01 | S. cerevisiae deletion strains, locus YNL322C, strain KRE1, hits give low values 0.985 | S. cerevisiae deletion strains, locus YNR030W, strain Alg12, hits give low values 0.996 | S. cerevisiae deletion strains, locus YPL055C, strain LGE1, hits give low values 0.96 | S. cerevisiae deletion strains, locus YPL241C, strain CIN2, hits give low values 0.985 | S. cerevisiae deletion strains, locus YPR135W, strain CTF4, hits give low values 1.11 | S. cerevisiae strains, strain wild type, hits give low values 1
